The target of assay [1] is Cell division control protein 42 homolog (Homo sapiens) (UniProt P60953). Description: inhibition of fluorescent GTP binding to constitutively active Cdc42 – biochemical, multiplex bead flow cytometry, Bodipy-FL-GTP, dose response (AID 1333;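 active = fitted half-maximal concentration within the tested dose range, moderate curve steepness, a statistically real signal drop, and little compound fluorescence or tag-binding interference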).
For assay [2] the target is unchanged. Briefly: inhibition of fluorescent GTP binding to wildtype Cdc42 – biochemical, multiplex bead flow cytometry, Bodipy-FL-GTP, dose response (AID 1334). The settings on record: bead-based flow cytometry, Bodipy-FL-GTP binding to GST-Cdc42; at 100 µM (top of the series) unless noted.
Assay [3] deals with GTPase HRas (Homo sapiens) (UniProt P01112). Briefly: Ras wt fluorescent GTP loading blockade – biochemical, wildtype, multiplex bead flow cytometry, dose response (AID 1335;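 active = fitted half-maximal concentration within 10 nM to 100 µM, steepness 0.5 to 2, significant signal drop, low assay interference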). The note with it: bead-based flow cytometry, Bodipy-GTP binding to GST-Ras; at 100 µM (top of the series) unless noted.
Sequence of GTPase HRas (Homo sapiens) (P01112 whole entry, looked up): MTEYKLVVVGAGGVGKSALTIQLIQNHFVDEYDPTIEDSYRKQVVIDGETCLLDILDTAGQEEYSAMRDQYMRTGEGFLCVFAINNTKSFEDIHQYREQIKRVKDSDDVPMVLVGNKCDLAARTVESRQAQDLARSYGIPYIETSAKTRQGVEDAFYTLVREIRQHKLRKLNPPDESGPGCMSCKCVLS
Assay [4] has as its system Ras-related protein Rab-7a (dog), GTP binding. Briefly: blockers of fluorescent GTP binding to Rab7 – biochemical, wildtype, multiplex bead flow cytometry, dose response (AID 1336; call rule not given here).
Assay [5] deals with Ras-related C3 botulinum toxin substrate 1 (Homo sapiens) (UniProt P63000). Description: inhibition of wildtype Rac1 nucleotide loading – biochemical, multiplex bead flow cytometry, dose response (AID 1340;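 active = dose curve with midpoint inside tested range, moderate steepness, plateau gap beyond fit error, low compound glow and bead-link interference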). The note with it: GST-Rac1 beads, Bodipy-FL-GTP binding; at 100 µM (top of the series) unless noted.
The target in assay [6] is GTPase HRas (Homo sapiens) (UniProt P01112). Description: blockade of GTP loading onto mutant Ras – biochemical, activated mutant, multiplex bead flow cytometry, dose response (AID 1341;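 active = dose-response curve with midpoint inside the tested range, moderate steepness, significant amplitude and little compound fluorescence or bead-attachment interference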;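 note: GST-tagged constitutively activated Ras mutant immobilized on beads and multiplexed with other GTPases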).

For part of these data: Potency and affinity values are given separately. The source made the active and inactive calls.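 Rule for the calls, unless noted: active = fitted half-maximal concentration within the tested range, moderate curve steepness, significant signal drop, and little compound fluorescence or bead-linkage interference; inactive = the rest.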

Sequence of Cell division control protein 42 homolog (Homo sapiens) (P60953 whole entry, looked up): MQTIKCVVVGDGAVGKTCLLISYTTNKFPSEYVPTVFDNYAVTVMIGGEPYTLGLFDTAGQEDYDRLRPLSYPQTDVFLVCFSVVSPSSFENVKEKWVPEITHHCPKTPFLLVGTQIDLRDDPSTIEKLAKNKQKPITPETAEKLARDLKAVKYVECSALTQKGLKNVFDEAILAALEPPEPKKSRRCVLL

`COc1cc(/C=N/NC(=O)CN(Cc2ccco2)S(=O)(=O)c2ccccc2)ccc1O`: the outcome in assay [1], in assay [4] and in assay [6] was inactive. Also, the fluorescence, percent of control (lower = inhibition) in assay [2] is 32.8%. Moreover, the GTP binding, percent of control in assay [3] is 46.1%. This compound also gave a GTP binding signal, raw median fluorescence (lower = inhibition) (MCF (arbitrary fluorescence units)) in assay [5] of 104.

As to `O=[N+]([O-])c1cccc(S(=O)(=O)N2CCCC2)c1`, the compound was called inactive in assay [1], in assay [4] and in assay [6]. The same compound returned a fluorescence, percent of control (lower = inhibition) in assay [2] of 52.4%. The GTP binding, percent of control in assay [3] was determined as 63.8%. For the same compound, in assay [5], the GTP binding signal, raw median fluorescence (lower = inhibition) (MCF (arbitrary fluorescence units)) was 205.

In the case of `COc1cc(C(=O)OCC(=O)Nc2ccc3c(c2)OC(F)(F)O3)ccc1OCc1c(C)noc1C`, the compound was classed as inactive in assay [1], in assay [4] and in assay [6]. The fluorescence, percent of control (lower = inhibition) in assay [2] came to 52.4%. In assay [3], this compound came in with a GTP binding, percent of control of 53.9%. Besides, in assay [5], the GTP binding signal, raw median fluorescence (lower = inhibition) (MCF (arbitrary fluorescence units)) came out at 186.

For `Oc1ccc(C2=Nn3c(nnc3-c3ccco3)SC2)cc1O`, the call in assay [1], in assay [4] and in assay [6] was inactive. In addition, in assay [2], the fluorescence, percent of control (lower = inhibition) worked out at 25.1%. This compound gave a GTP binding, percent of control in assay [3] of 35.2%. Also, the GTP binding signal, raw median fluorescence (lower = inhibition) (MCF (arbitrary fluorescence units)) in assay [5] is 0.

In the case of `COCCNc1nc(=S)[nH]c2cc(OC)c(OC)cc12`, the compound was called inactive in assay [1], in assay [4] and in assay [6]. In assay [2], this compound had a fluorescence, percent of control (lower = inhibition) of 35.9%. In assay [3], this compound registered a GTP binding, percent of control of 43.7%. The compound further yielded a GTP binding signal, raw median fluorescence (lower = inhibition) (MCF (arbitrary fluorescence units)) in assay [5] of 103.

In the case of `Cc1nn2c(-c3cccc(NC(=O)c4ccco4)c3)nnc2c2ccccc12`, the result in assay [1], in assay [4] and in assay [6] was inactive. In assay [2], the fluorescence, percent of control (lower = inhibition) amounted to 37.4%. Moreover, the GTP binding, percent of control in assay [3] was 51% [at 33.3 µM]. Besides, in assay [5], the GTP binding signal, raw median fluorescence (lower = inhibition) (MCF (arbitrary fluorescence units)) amounted to 136.

Consider `COc1ccccc1N1CCN(S(=O)(=O)c2cccc(F)c2)CC1`, for which the outcome in assay [1], in assay [4] and in assay [6] was inactive. Further, the fluorescence, percent of control (lower = inhibition) in assay [2] was determined as 49%. Besides, the GTP binding, percent of control in assay [3] is 62.4%. The same compound had a GTP binding signal, raw median fluorescence (lower = inhibition) (MCF (arbitrary fluorescence units)) in assay [5] of 213.

With `O=C(O)c1ccc(CSCc2ccccc2Cl)o1`, the compound was classed as inactive in assay [1], in assay [4] and in assay [6]. Besides, the fluorescence, percent of control (lower = inhibition) in assay [2] worked out at 57.8%. The GTP binding, percent of control in assay [3] came out at 79.8%. Moreover, the GTP binding signal, raw median fluorescence (lower = inhibition) (MCF (arbitrary fluorescence units)) in assay [5] was 30.2.

Consider `CCOC(=O)c1c(-c2ccc(C)cc2)csc1NC(=O)/C(C#N)=C/c1ccc(O)c(OC)c1`, for which the outcome in assay [1], in assay [4] and in assay [6] was inactive. In addition, the fluorescence, percent of control (lower = inhibition) in assay [2] is 87.8%. Besides, in assay [3], the GTP binding, percent of control turned out to be 99.4%. Also, the GTP binding signal, raw median fluorescence (lower = inhibition) (MCF (arbitrary fluorescence units)) in assay [5] was found to be 226.

In the case of `CCOC(=O)N1CCC(NC(=O)c2ccc3nc4ccccc4c(=O)n3c2)CC1`, the compound was classed as inactive in assay [1], in assay [4] and in assay [6]. The fluorescence, percent of control (lower = inhibition) in assay [2] is 97.6%. Further, the GTP binding, percent of control in assay [3] is 122%. In assay [5], this compound showed a GTP binding signal, raw median fluorescence (lower = inhibition) (MCF (arbitrary fluorescence units)) of 152.

`COC(=O)c1cn(CCOc2ccc(C)cc2)c2ccccc12`: the call in assay [1], in assay [4] and in assay [6] was inactive. Also, the fluorescence, percent of control (lower = inhibition) in assay [2] was 37%. Besides, the GTP binding, percent of control in assay [3] was found to be 84.4%. The compound also displayed a GTP binding signal, raw median fluorescence (lower = inhibition) (MCF (arbitrary fluorescence units)) in assay [5] of 175.

For `N#CC(c1ccc(Cl)nn1)c1ccc(Cl)cc1Cl` (stereo not given), the compound was classed as inactive in assay [1], in assay [4] and in assay [6]. The compound further returned a fluorescence, percent of control (lower = inhibition) in assay [2] of 34.5%. The GTP binding, percent of control in assay [3] was determined as 77.7%. This compound returned a GTP binding signal, raw median fluorescence (lower = inhibition) (MCF (arbitrary fluorescence units)) in assay [5] of 263.

With `Cc1nc(-c2ccccc2)sc1C(=O)NN`, the call in assay [1], in assay [4] and in assay [6] was inactive. This compound also showed a fluorescence, percent of control (lower = inhibition) in assay [2] of 39.4%. The compound also gave a GTP binding, percent of control in assay [3] of 82.3%. Moreover, the GTP binding signal, raw median fluorescence (lower = inhibition) (MCF (arbitrary fluorescence units)) in assay [5] came out at 248.

As to `Cc1nn(CCc2nn[nH]n2)c2nc(-c3ccc(C4CCCCC4)cc3)cc(C(F)(F)F)c12`, the outcome in assay [1], in assay [4] and in assay [6] was inactive. The compound further yielded a fluorescence, percent of control (lower = inhibition) in assay [2] of 22.1%. Moreover, the GTP binding, percent of control in assay [3] turned out to be 79.4%. The GTP binding signal, raw median fluorescence (lower = inhibition) (MCF (arbitrary fluorescence units)) in assay [5] was 249.

As to `C/C(=N\Nc1ccc(S(N)(=O)=O)cc1[N+](=O)[O-])c1ccc2c(c1)OCO2`, the outcome in assay [1], in assay [4] and in assay [6] was inactive. The fluorescence, percent of control (lower = inhibition) in assay [2] amounted to 36.3%. Moreover, the GTP binding, percent of control in assay [3] worked out at 79.8%. Also, the GTP binding signal, raw median fluorescence (lower = inhibition) (MCF (arbitrary fluorescence units)) in assay [5] came out at 220.
